Screening results as filed in PubChem BioAssay.
Most compounds without a hit are left out; they make up all but 2.4% or so of the library.
HTR2A ag – agonists of mouse serotonin 5-HT2A receptor (HTR2A); CHO-K1 mHTR2A beta-arrestin complementation, luminescence; percent of 30 µM serotonin response; activation, % at 7.6 µM; actives 0.66% (n = 360,000); AID 624169;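 active = activation above a run cutoff, the mean activation of all tested compounds plus 3 SD, cut at about 14% in these data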;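 note: 0% = plate median of compound wells and 100% = 30 µM serotonin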
TMEM16A act – mouse TMEM16A channel activation, primary screen; Q8BHY3; HEK293 TMEM16A/YFP-H148Q/I152L, iodide quench fluorescence; hits give low values; B-score at 10 µM; actives 0.3% (n = 340,000); AID 623877;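 active = fluorescence-ratio B-score plate-corrected deviation score at least 3 library SD below zero, with starting fluorescence score within 5 deviations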;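 note: channel opened by trigger with iodide after compound preincubation; score built on the fluorescence ratio of max minus min over baseline; more negative score means more quench and so TMEM16A activation or potentiation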
Target sequence (Q8BHY3 whole entry, looked up): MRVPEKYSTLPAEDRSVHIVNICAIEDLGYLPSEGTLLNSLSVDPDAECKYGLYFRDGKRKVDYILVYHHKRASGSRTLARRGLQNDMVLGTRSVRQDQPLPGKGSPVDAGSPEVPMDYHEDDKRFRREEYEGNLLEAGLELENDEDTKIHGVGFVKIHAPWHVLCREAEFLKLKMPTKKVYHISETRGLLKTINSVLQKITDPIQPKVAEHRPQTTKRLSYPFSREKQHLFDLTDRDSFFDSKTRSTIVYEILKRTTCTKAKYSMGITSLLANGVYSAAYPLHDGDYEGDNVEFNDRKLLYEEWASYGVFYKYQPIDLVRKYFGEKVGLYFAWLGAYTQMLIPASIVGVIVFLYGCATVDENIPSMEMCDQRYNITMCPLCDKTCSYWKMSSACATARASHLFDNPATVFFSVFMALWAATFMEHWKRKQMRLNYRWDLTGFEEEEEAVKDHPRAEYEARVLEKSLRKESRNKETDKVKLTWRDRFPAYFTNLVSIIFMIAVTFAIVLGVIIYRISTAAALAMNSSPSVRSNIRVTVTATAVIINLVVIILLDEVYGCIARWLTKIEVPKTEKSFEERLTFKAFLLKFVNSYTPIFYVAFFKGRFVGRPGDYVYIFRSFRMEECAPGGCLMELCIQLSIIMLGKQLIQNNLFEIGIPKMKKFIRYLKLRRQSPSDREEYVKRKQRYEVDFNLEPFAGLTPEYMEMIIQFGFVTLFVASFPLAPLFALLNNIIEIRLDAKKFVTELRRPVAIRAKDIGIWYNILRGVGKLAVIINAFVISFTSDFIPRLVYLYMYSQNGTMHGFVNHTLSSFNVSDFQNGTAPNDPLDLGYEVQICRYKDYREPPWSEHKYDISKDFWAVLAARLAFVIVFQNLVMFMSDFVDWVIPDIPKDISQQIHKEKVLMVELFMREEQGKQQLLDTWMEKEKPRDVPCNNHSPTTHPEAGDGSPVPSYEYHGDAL
TLR4 MyD88 comp – inhibitors of human TLR4-MyD88 binding; AID 861; inhibition, % at 8.4 µM; HeLa CL3-4 TLR4/MyD88 BLA complementation, FRET ratio; actives 0.18% (n = 200,000); in the data active = inhibition above about 25%;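 note: 0% = vehicle and 100% = reference inhibitor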
TLR9-MyD88 inh – inhibitors of human TLR9-MyD88 binding; inhibition, % at 4.98 µM; actives 0.21% (n = 340,000); Q9NR96+Q99836; CHO BLA complementation TLR9-MyD88, CCF4 FRET ratio; AID 504734;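 active = inhibition above the mean over all tested compounds plus 3 SD, cut at about 21% in these data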;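 note: 0% = DMSO only wells and 100% = clavulanate BLA inhibitor control wells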
NOD2-RIPK2 inh – inhibitors of human NOD2-RIPK2 interaction | O43353 | CHO BLA complementation NOD2-RIPK2, CCF4 ratio | AID 624267 | inhibition, % at 4.98 µM | actives 0.38% (n = 360,000); in the data active = inhibition above about 21%;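 note: 0% = vehicle only and 100% = reference blocker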
ANO1 block – inhibitors of mouse TMEM16A calcium-activated chloride channel; HEK293 TMEM16A/YFP iodide influx fluorescence, ionomycin; normalized B-score (activity score, 25-100; higher = stronger inhibition) at 10 µM; actives 1.2% (n = 310,000); AID 588511;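 active = ratio plate-corrected score three or more library SD toward inhibition, starting fluorescence score within five deviations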;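 note: score derived from kinetic fluorescence span divided by baseline fluorescence per well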
NOD2 RIPK2 conf – NOD2-RIPK2 interaction inhibition confirmed. shares compounds with NOD2-RIPK2 inh. CHO cells, NOD2-RIPK2 BLA complementation, CCF4 FRET. inhibition, % at 4.98 µM. actives 70% (n = 1,200);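 active = mean inhibition across replicates above a set limit taken from the earlier primary screen, cut at about 21% in these data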;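 note: 0% = DMSO-only wells and the high end = clavulanate BLA-blocked wells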
BLA counter – counter-screen for NOD2-RIPK2 interaction inhibitors: BLA reporter | shares compounds with NOD2-RIPK2 inh | CHO BLA reporter, CCF4 FRET ratio, counterscreen | inhibition, % at 4.98 µM | actives 57% (n = 1,200);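 active = mean inhibition above the low-control mean inhibition plus three low-control SD, cut at about 11% in these data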;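 note: 0% = DMSO only wells and 100% = clavulanate high control wells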
An asterisk follows results filed as active; i = inactive; / = no result shown.

SMILES	HTR2A ag	TMEM16A act	TLR4 MyD88 comp	TLR9-MyD88 inh	NOD2-RIPK2 inh	ANO1 block	NOD2 RIPK2 conf	BLA counter
O=C(Nc1ccc2c(c1)OCCO2)C(c1ccncc1)n1c(=O)c(-c2cc3ccccc3[nH]2)nc2ccccc21 (configuration not stated)	5	/	/	/	34*	/	37*	58*
Cc1[nH]n(-c2ccccc2)c(=O)c1C=Nc1cccc2cccnc12	-10	i	12	19	32*	i	35*	32*
Cc1ccc(CNC(=O)Nc2ccc3c(c2)N(C)C(=O)CS3)cc1	-5	i	4	0	27*	i	-3	-4
COc1cc(NC(=O)c2ccc3c(SCC(=O)O)c4c(nc3c2)CCC4)cc(OC)c1OC	-3	i	/	18	-12	i	/	/
Cc1ccc(C)c(N(CC(=O)NC2CCCCC2)C(=O)CCC(=O)Nc2ccccn2)c1	/	/	-21	/	/	/	/	/
O=C1C=CC(=O)N1c1ccc2c(c1)Cc1cc(F)ccc1-2	-1	i	/	4	23*	/	64*	16*
O=C(NCc1ccccc1)C(c1cc2ccccc2o1)n1c(=O)c(-c2cc3ccccc3[nH]2)nc2ccccc21 (configuration not stated)	6	/	/	/	51*	/	46*	67*
N#CCC(=O)Nc1ccc(C(=O)OCC(=O)NC(=O)Cc2ccccc2)cc1	2	i	/	4	-13	i	/	/
CCSc1nc2sccc2c(=O)n1-c1ccccc1	-5	i	/	-1	0	i	/	/
CC(=O)Nc1ccc(NC(=O)c2cc(-c3ccc(F)cc3C)n[nH]2)cc1	-10	/	/	/	28*	/	-21	-8
COc1ccc(C(=O)N/N=C/c2sc3ccccc3c2O)cc1	-4	i	-1	10	22*	i	10	10
CSc1ccccc1OCc1cc(C(=O)N(C)Cc2ccncn2)no1	5	i	/	-4	5	i	/	/
CC(C)(C)NC(=O)C(CCc1ccccc1)n1c(=O)c(-c2cc3ccccc3[nH]2)nc2ccccc21 (configuration not stated)	-3	/	/	/	44*	/	40*	66*
Cc1nc2c(=O)n(C)c(=O)n(C)c2nc1Cl	-5	i	21	17	24*	i	30*	-8
Cc1ccc(S(=O)(=O)N2CCOCC2)cc1NC(=O)CNCc1ccc(Cl)cc1Cl	-1	i	/	10	10	/	/	/
COc1ccc2ccccc2c1-c1sc(Nc2ccccc2)n[n+]1-c1ccc(F)cc1	-12	i	/	8	32*	100*	20	3
Cc1ccc(S(=O)(=O)SCCCSS(=O)(=O)c2ccc(C)cc2)cc1	-2	i	/	2	36*	/	43*	2
Cc1cc(NC(=O)COC(=O)c2ccc(OC(F)(F)F)cc2)no1	1	i	/	-1	-10	/	/	/
COc1ccc(-c2cc(C)no2)cc1S(=O)(=O)Nc1ccccc1	-2	i	/	-7	3	i	/	/
COc1ccc(CN2CCC(Oc3cc(C(=O)NC4CC4)ccc3OC)CC2)c(O)c1	-10	i	/	-1	-3	i	/	/
Cc1ccc(CSCC(=O)Nc2ccccc2C(=O)O)cc1	3	i	/	0	-7	i	/	/
Cc1ccn2c(NCc3ccccc3)c(-c3cccs3)nc2c1	-1	i	-3	-14	-2	i	/	/
CC(=O)c1c(C(C)=O)c(C)n(Cc2ccc3c(c2)OCO3)c1C	-5	i	-8	5	-9	i	/	/
COCC(C)n1c(C)cc(C(=O)COC(=O)c2n[nH]c3ccccc23)c1C (configuration not stated)	-4	i	-2	3	-2	i	/	/
Cc1cccc(C)c1NC(=O)C(c1ccc(-c2ccccc2)cc1)n1c(=O)c(-c2cc3ccccc3[nH]2)nc2ccccc21 (configuration not stated)	-6	/	/	/	42*	/	39*	66*
SMILES	HTR2A ag	TMEM16A act	TLR4 MyD88 comp	TLR9-MyD88 inh	NOD2-RIPK2 inh	ANO1 block	NOD2 RIPK2 conf	BLA counter
NNc1nc2ccc(F)cc2s1	-3	i	-7	7	30*	i	-5	-4
O=C1C=CC2C3C(=O)N(c4ccccc4)C(=O)C3C1N2Cc1ccccc1 (configuration not stated)	-5	i	/	8	68*	/	75*	-1
COc1ccc(C2C(C(=O)NCCCN3CCOCC3)c3ccccc3C(=O)N2c2ccc(OC)cc2)cc1 (configuration not stated)	1	i	-12	1	24*	i	4	-3
COc1cc(CNCc2ccccc2)cc(Cl)c1OC	4	i	-4	-7	-6	i	/	/
Cc1cn([C@H]2C[C@H](O)[C@@H](/C=C/C(=O)NCCN3CCCCC3)O2)c(=O)[nH]c1=O	-4	/	/	/	61*	/	-2	-7
CCc1ccc(C(C)NC(=S)NC2CCCCC2)cc1 (configuration not stated)	2	i	/	-3	-5	i	/	/
CCn1c(SCC(=O)N/N=C/c2ccc(C)o2)nnc1-c1ccc(C(C)(C)C)cc1	6	i	14	0	-3	i	/	/
CC(C)(C)NC(=O)C(c1ccc(-c2ccccc2)cc1)n1c(=O)c(-c2cc3ccccc3[nH]2)nc2ccccc21 (configuration not stated)	1	/	/	/	40*	/	34*	63*
CC(=O)Nc1c(Cl)cnn(-c2ccccc2)c1=O	9	i	/	/	22*	i	7	-4
COc1ccc(OC)c(Nc2nc(NCc3ccco3)c3ccccc3n2)c1	3	i	/	-12	4	i	/	/
C=CCn1c(CSc2ccccc2[N+](=O)[O-])n[nH]c1=S	-5	i	/	-3	-11	i	/	/
C[C@@H]1CN([C@@H](C)CO)S(=O)(=O)c2ccc(Br)cc2O[C@@H]1CN(C)C(=O)c1ccc(F)cc1	1	/	/	10	0	/	/	/
COc1cc(C(=O)Nc2sc3c(c2C(=O)NCc2ccco2)CCCC3)cc(OC)c1OC	-1	i	-13	-4	10	i	/	/
CCOc1ccc(CCNC(=O)CS(=O)(=O)Cc2nc(-c3ccc(OC)cc3)oc2C)cc1	3	i	/	-13	-8	i	/	/
